Data as given in PubChem BioAssay.
Active and inactive are the calls of the source.

Experiments:
[1] = test system: Human papillomavirus type 1a protein E7 (residues 44-93); assay: HPV1a E7 fragment binders on microarrays, primary screen, biochemical, small-molecule microarray, residues 44-93, 635 nm fluorescence (AID 1108); details: small-molecule microarray binding, fluorescence 635 nm; higher = more signal;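 further: E7 fragment applied at 1 µg/mL in TBST for 1 h at 4 C; score combines spot fluorescence with its signal to noise ratio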
[2] = modulators of HCV replicon luciferase signal, primary screen, HCV replication inhibitor project, Huh7 cells, luciferase reporter (AID 1109); details: 48 h, higher = more signal;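 further: huh7 hepatoma cells harbouring a luciferase neomycin HCV replicon reporter; luciferase luminescence as measure of HCV replicon replication; test concentration not given here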
[3] = target: Left-right determination factor 2 (Homo sapiens) (UniProt O00292); assay: LEFTY2 binders on small-molecule microarrays, primary screen, biochemical, small-molecule microarray, 635 nm fluorescence scan (AID 1110); details: LEFTY2 binding, higher = more signal
Chain of Left-right determination factor 2 (Homo sapiens) (O00292 whole entry, looked up): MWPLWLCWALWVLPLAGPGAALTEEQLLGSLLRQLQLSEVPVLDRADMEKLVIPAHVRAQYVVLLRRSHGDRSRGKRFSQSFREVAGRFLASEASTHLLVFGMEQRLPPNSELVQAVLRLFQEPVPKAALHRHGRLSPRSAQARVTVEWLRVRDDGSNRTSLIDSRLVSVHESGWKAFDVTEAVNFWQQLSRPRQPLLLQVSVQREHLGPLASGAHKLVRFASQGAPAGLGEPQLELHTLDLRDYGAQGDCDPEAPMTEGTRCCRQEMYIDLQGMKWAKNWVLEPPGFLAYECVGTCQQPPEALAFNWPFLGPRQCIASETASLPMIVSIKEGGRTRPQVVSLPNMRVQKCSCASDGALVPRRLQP

[4] = target: Calmodulin-1 (Homo sapiens) (UniProt P0DP23); assay: CALM1 binders on microarrays, EGTA buffer, profiling panel, biochemical, small-molecule microarray, Cy5-labelled CALM1 (AID 1111); details: Cy5-CALM1 binding fluorescence, higher = more signal;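 further: labelled calmodulin applied in Tris saline Tween buffer holding calcium plus EGTA and DTT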
[5] = target: Calmodulin-1 (Homo sapiens) (UniProt P0DP23); assay: calcium-bound CALM1 binders on microarrays, profiling panel, artefact control for SMM control-protein annotation, biochemical, small-molecule microarray, Cy5-labelled CALM1, plus calcium (AID 1112); details: Cy5-CALM1 binding fluorescence, higher = more signal;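 further: score merges spot fluorescence with signal to noise from triplicate slides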
[6] = small-molecule microarray binders of probe aWnt5a, primary screen, biochemical, biotinylated probe, 635/667 nm fluorescence (AID 1113); details: higher = more signal;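 further: score merges 667 nm fluorescence intensity with signal-to-noise per printed feature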
[7] = small-molecule microarray binders of probe aShh, primary screen, biochemical, biotinylated probe, 635/667 nm fluorescence (AID 1114); details: higher = more signal;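 further: probe is biotin-labelled aShh protein from a stem cell growth factor screen; measures binding of labelled protein to compounds printed on the slide; score merges feature fluorescence at 667 nm with signal-to-noise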
[8] = small-molecule microarray binders of probe aNog, primary screen, biochemical, biotinylated probe, 635/667 nm fluorescence (AID 1115); details: higher = more signal;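 further: probe is biotinylated aNog protein used at 0.15 µg/mL for 1 h at 4 C; z-score combines 667 nm fluorescence of each spot with its signal to noise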
[9] = target: Torsin-1A-interacting protein 1 (Homo sapiens) (UniProt Q5JTV8); assay: LAP1 binders from COS7 cell lysate, primary screen, small-molecule microarray, 635/667 nm fluorescence (AID 1116); details: COS7-hLAP1 lysate binding, 635 nm fluorescence, higher = more signal
Chain of Torsin-1A-interacting protein 1 (Homo sapiens) (Q5JTV8 whole entry, looked up): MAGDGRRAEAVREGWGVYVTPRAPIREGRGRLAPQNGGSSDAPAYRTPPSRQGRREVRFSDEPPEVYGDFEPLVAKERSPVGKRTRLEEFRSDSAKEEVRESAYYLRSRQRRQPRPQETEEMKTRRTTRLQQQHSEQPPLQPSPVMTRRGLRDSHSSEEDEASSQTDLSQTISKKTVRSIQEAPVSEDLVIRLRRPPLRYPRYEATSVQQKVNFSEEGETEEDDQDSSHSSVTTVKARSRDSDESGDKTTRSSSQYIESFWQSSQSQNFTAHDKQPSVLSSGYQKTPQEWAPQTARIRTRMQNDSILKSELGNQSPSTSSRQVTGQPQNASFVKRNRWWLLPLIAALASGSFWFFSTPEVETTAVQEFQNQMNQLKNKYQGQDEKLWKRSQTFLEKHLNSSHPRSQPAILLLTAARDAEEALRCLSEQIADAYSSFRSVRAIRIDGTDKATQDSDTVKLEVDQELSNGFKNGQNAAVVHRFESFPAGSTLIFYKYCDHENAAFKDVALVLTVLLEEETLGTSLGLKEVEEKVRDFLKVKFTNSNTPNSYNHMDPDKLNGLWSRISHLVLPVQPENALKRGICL

[10] = target: Alpha-bungarotoxin (Bungarus multicinctus) (UniProt P60615); assay: alpha-bungarotoxin binders on microarray, profiling panel, artefact control for SMM control protein annotation, biochemical, small-molecule microarray, Alexa647 label, 635/667 nm fluorescence (AID 1117); details: alpha-BTX-A647 binding fluorescence, higher = more signal
Chain of Alpha-bungarotoxin (Bungarus multicinctus) (P60615 whole entry, looked up): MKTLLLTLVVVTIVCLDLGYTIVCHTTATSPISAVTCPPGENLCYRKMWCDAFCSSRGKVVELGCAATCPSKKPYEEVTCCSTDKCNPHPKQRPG

Albumin (Bos taurus) = Albumin (Bos taurus) (UniProt P02769); assay: bovine serum albumin binders on microarray, profiling panel, artefact control for SMM control protein annotation, biochemical, small-molecule microarray, Alexa647 label, 635/667 nm fluorescence (AID 1118); details: BSA-A647 binding, fluorescence 635 nm, higher = more signal;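 further: score merges 667 nm emission intensity and signal-to-noise per printed compound spot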
Chain of Albumin (Bos taurus) (P02769 whole entry, looked up): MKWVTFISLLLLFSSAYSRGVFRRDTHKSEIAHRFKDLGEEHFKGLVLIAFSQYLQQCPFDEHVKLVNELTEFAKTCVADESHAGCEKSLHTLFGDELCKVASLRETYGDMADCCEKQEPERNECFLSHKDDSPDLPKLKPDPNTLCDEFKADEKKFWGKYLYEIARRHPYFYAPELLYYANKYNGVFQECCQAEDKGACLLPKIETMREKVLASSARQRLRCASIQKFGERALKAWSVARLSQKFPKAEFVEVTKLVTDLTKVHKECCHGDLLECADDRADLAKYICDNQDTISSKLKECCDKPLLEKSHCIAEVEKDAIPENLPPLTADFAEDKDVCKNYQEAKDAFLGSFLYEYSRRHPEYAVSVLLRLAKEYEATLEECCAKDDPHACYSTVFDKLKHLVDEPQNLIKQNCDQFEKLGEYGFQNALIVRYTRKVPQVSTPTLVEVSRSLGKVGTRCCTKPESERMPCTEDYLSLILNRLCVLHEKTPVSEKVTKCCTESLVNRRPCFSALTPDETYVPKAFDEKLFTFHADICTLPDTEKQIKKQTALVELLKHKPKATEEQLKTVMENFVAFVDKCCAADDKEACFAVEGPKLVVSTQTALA

[11] = small-molecule microarray binders of probe aXIP, primary screen, biochemical, NeuroSMM set, 635/667 nm fluorescence (AID 1119); details: higher = more signal, called active from +8 up or from −8 down;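 further: probe is the protein aXip251-270 applied at 1 µg/mL to compound-printed slides; binding of probe to printed compounds measured as 667 nm fluorescence plus signal to noise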
[12] = small-molecule binders of probe aNOTCH3, primary screen, biochemical, small-molecule microarray, 635/667 nm fluorescence (AID 1120); details: higher = more signal;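 further: probe is a biotin-tagged antibody raised against NOTCH3 rather than NOTCH3 protein; score merges spot fluorescence near 667 nm with spot signal to noise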
[13] = small-molecule binders of probe aNOTCH2, primary screen, biochemical, small-molecule microarray, 635/667 nm fluorescence (AID 1121); details: higher = more signal;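 further: score merges feature fluorescence read at 667 nm with its signal to noise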
[14] = target: Carbonic anhydrase 2 (Homo sapiens) (UniProt P00918); assay: CAII small-molecule binders, profiling panel, biochemical, small-molecule microarray, Alexa647-labelled CAII (AID 1122); details: CAII-A647 binding fluorescence, higher = more signal
[15] = COS7 lysate on small-molecule microarray, probe aHis, 635 nm (AID 1123); details: COS7 cell lysate, fluorescence, higher = more signal;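 further: z-score combines 667nm fluorescence intensity with signal-to-noise per printed compound spot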
[16] = compound binding in COS7 lysate, probe aLAP1, primary screen, cell lysate, small-molecule microarray (AID 1124); details: probe aLAP1, fluorescence, higher = more signal;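 further: lysate comes from COS7 cells expressing LAP1 and is applied at 0.3 µg/mL; score merges spot fluorescence near 667 nm with signal-to-noise over triplicate slides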
Sam68 (KHDRBS1) = assay: Sam68 small-molecule binders, primary screen, biochemical, small-molecule microarray, 635 nm fluorescence (AID 1125); details: small-molecule microarray binding, higher = more signal;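 further: score merges 667 nm channel intensity with signal to noise over triplicate slides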
[17] = test system: Chordin-like protein 2 (CHRDL2); assay: CHRDL2 small-molecule binders, primary screen, biochemical, small-molecule microarray, 635 nm fluorescence (AID 1126); details: small-molecule microarray binding, fluorescence 635 nm; higher = more signal;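 further: printed compound slides probed with Chrdl2 protein at 4 µg/mL for 1 h at 4 C; score merges 667 nm emission intensity with signal to noise over three replicate slides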
[18] = target: Concanavalin-A (Canavalia ensiformis) (UniProt P02866); assay: ConA small-molecule binders, primary screen, artefact control for SMM control protein annotation, biochemical, small-molecule microarray, Alexa647 label, 635 nm (AID 1127); details: ConA-A647 binding fluorescence, higher = more signal;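 further: z combines 667 nm emission intensity with signal-to-noise across three replicate slides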
Chain of Concanavalin-A (Canavalia ensiformis) (P02866 whole entry, looked up): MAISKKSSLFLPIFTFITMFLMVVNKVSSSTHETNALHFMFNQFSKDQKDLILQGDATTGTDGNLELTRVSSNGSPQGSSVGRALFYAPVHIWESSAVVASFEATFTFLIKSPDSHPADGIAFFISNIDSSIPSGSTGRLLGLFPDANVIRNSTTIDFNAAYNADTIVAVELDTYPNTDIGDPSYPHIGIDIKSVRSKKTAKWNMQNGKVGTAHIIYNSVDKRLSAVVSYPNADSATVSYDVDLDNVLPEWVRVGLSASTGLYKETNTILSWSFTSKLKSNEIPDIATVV

Structure (SMILES) | composite z-score [1] | z-score [2] | composite z-score [3] | composite z-score [4] | composite z-score [5] | composite z-score [6] | composite z-score [7] | composite z-score [8] | composite z-score [9] | composite z-score [10] | composite z-score (Albumin (Bos taurus)) | composite Z-score [11] | composite z-score [12] | composite z-score [13] | composite z-score [14] | composite z-score [15] | composite z-score [16] | composite z-score (Sam68 (KHDRBS1)) | composite z-score [17] | composite z-score [18]
C=C[C@H](C)[C@H](O)c1ccc(OCCO)cc1 | -2.7 | -1.54 | -1.42 | -0.215 | 0.486 | -0.139 | -0.108 | -0.278 | -1.26 | -1.27 | -0.529 | -0.254 (inactive) | -0.502 | -0.185 | 0.264 | -1.09 | -0.177 | -1.74 | -2.23 | -0.802
NC(=O)NCC#Cc1ccc2c(c1)[C@]1(C(=O)N2)[C@H](c2ccc(O)cc2)N2[C@H](c3ccccc3)[C@H](c3ccccc3)OC(=O)[C@H]2[C@@H]1C(=O)N1CCN(c2ncccn2)CC1 | 0.237 | -0.762 | 0.158 | 0.301 | 0.476 | -0.13 | -0.349 | 0.789 | 0.811 | 0.772 | 0.317 | 1.24 (inactive) | 0.191 | -0.0048 | 0.396 | 1.64 | 0.32 | -0.0586 | -0.165 | 0.377
C=CCNC(=O)[C@H]1[C@@H]2C(=O)O[C@@H](c3ccccc3)[C@@H](c3ccccc3)N2[C@@H](c2ccc(O)cc2)[C@]12C(=O)Nc1ccc(C#Cc3ccc(OC)cc3)cc12 | 0.758 | -2.06 | 0.884 | 0.664 | -0.367 | -0.219 | 0.278 | 0.409 | 1.31 | 0.196 | -0.208 | -0.155 (inactive) | -0.0903 | 0.0086 | 0.38 | 1.68 | 0.616 | 1.3 | 0.704 | 0.552
C=C(CCCC)/C(=C/C[C@H](OC(C)=O)c1ccc(CO)o1)c1cc(C(=O)OC)ccc1OC | 1.4 | -1.58 | 0.305 | 0.184 | -0.592 | -0.101 | 0.0639 | 0.116 | 0.599 | 1.44 | 0.588 | 0.297 (inactive) | 0.133 | -0.149 | 0.694 | 0.699 | 0.53 | 1.17 | 0.323 | 0.902
COc1ccc([Si](C)(C)[C@H]2[C@H](CC(=O)N3Cc4ccccc4C[C@H]3CO)O[C@@]3(C(=O)N(Cc4cccc(I)c4)c4ccccc43)[C@@H]2C)cc1 | 0.276 | -3.8 | 0.947 | -0.551 | 1.49 | -0.124 | 0.0815 | -0.1 | 0.225 | -0.0241 | -0.481 | 0.58 (inactive) | -0.0947 | -0.125 | 0.784 | -0.0845 | -0.361 | 0.418 | 1.54 | 0.891
O=C(NCc1ccccc1)[C@@H]1c2ccccc2C(=O)N(C2CCCCC2)[C@H]1c1ccc(CO)cc1 | 1.47 | -0.166 | -0.379 | -0.576 | -0.545 | -0.104 | -0.247 | -0.282 | 0.089 | -0.09 | 0.654 | 0.142 (inactive) | -0.112 | -0.286 | 0.795 | 0.642 | 1.78 | 0.467 | -0.475 | 0.335
CN1C(=O)C2C=CC(C(O)c3ccc(Br)cc3)N(Nc3ccccc3)C2C1=O (stereo not given) | -0.0441 | 0.15 | -1.43 | -0.209 | 0.394 | -0.124 | -0.178 | 0.154 | 0.65 | -0.292 | 0.768 | 0.304 (inactive) | 0.145 | 0.0498 | 0.678 | 0.991 | 0.204 | 0.168 | -0.723 | -0.597
CCN(CC)c1ccc(N2CC=CC34O[C@@H]5/C=C\CCCOC(=O)C5[C@H]3C(=O)N(CCCO)[C@@H]4C2=O)cc1 (stereo not given in full) | 0.941 | -0.597 | -2.09 | -0.629 | 0.479 | -0.197 | 0.14 | -0.0238 | 2.44 | -1.44 | -1.05 | 0.895 (inactive) | -0.373 | -0.104 | 0.935 | 3.01 | 2.3 | 0.244 | -1.83 | -0.77
COC(=O)c1c2oc(c1C(=O)OC)C(=O)N[C@H](Cc1ccccc1)Cn1nncc1C1(CCCCC1)NC(=O)N[C@H](CO)CC2 | 0.613 | -0.398 | 0.0801 | -0.16 | -0.661 | -0.0179 | -0.138 | -0.308 | -0.208 | -0.181 | -0.399 | 0.699 (inactive) | -0.143 | -0.192 | 0.163 | 0.388 | -0.0073 | 0.702 | 0.419 | 0.0053
CCCNC(=O)[C@@]1(C)c2ccccc2C(=O)N(C(C)C)[C@H]1c1ccc(CO)cc1 | -0.0794 | -1.99 | -1.28 | -0.58 | -0.145 | -0.212 | -0.262 | -0.0172 | -0.109 | -0.731 | -0.598 | -0.305 (inactive) | -0.136 | -0.102 | 0.673 | 1.63 | 0.65 | -0.347 | -0.95 | -1.15
C=C(C(=O)CC[C@@H](OC(C)=O)c1ccc(OCCO)cc1)C(C)C | 0.522 | -1.88 | -0.384 | -0.43 | -0.908 | 0.117 | -0.0866 | 0.365 | 0.159 | 0.227 | 0.773 | 0.154 (inactive) | -0.122 | -0.0908 | 0.76 | 1.57 | -0.773 | 0.135 | 0.0246 | 0.187
COCCOC(=O)N1C(=O)[C@@]2(c3cc(C#CCCO)ccc31)[C@H](c1ccc(O)cc1)N1[C@H](c3ccccc3)[C@H](c3ccccc3)OC(=O)[C@H]1[C@@H]2C(=O)N1CCCCCCC1 | 0.727 | -0.407 | 0.811 | 1.51 | 0.425 | 0.17 | 0.374 | -0.295 | 2.53 | 1.92 | 0.0837 | 1.11 (inactive) | 0.489 | 0.0931 | 0.431 | 0.666 | 0.642 | 1.3 | 0.755 | 1.1
CN(C)CCCC[C@@H]1NC(=O)[C@@H]2C[C@H](C(=O)NCc3ccc(F)cc3)[C@H](c3cccc(OCCO)c3)N2C1=O | 1.17 | 0.679 | 0.748 | 0.337 | 0.136 | -0.1 | 0.207 | -0.399 | 1.07 | 0.356 | -0.202 | -0.398 (inactive) | -0.0311 | -0.0598 | 0.569 | 2 | 0.776 | 1.05 | 0.991 | 1.11
COCCOC(=O)N1C(=O)[C@@]2(c3cc(C#Cc4ccc(OC)cc4)ccc31)[C@H](c1ccc(O)cc1)N1[C@H](c3ccccc3)[C@H](c3ccccc3)OC(=O)[C@H]1[C@@H]2C(=O)N1CCN(c2ncccn2)CC1 | 1.37 | -1.05 | 0.224 | 0.966 | 0.361 | -0.0846 | -0.441 | -0.124 | 0.596 | 0.829 | 0.303 | -0.321 (inactive) | 0.0486 | -0.0956 | 0.395 | 1.48 | 0.406 | 1.2 | -0.126 | 0.657
C=CCOC(=O)[C@@H]1[C@H]2C(=O)O[C@H](c3ccccc3)[C@H](c3ccccc3)N2[C@H](c2ccc(OCCOC(=O)[C@H]3C[C@H]4C(=O)N[C@@H](Cc5ccccc5)C(=O)N4[C@H]3c3ccc(O)cc3)cc2)[C@@]12C(=O)Nc1ccc(I)cc12 | 1.06 | -2.78 | 0.866 | -0.0584 | -1.26 | -0.135 | 0.302 | 0.116 | 1.03 | 1.66 | -0.893 | 1.43 (inactive) | 0.0092 | 0.27 | 0.554 | 0.931 | 1.17 | 1.29 | 1.12 | 1.16
O=C(NCC(O)CO)[C@@]1(Cc2ccccc2)COC(c2ccc(OCCCO)cc2)=N1 (stereo not given in full) | 0.422 | -0.992 | -0.483 | 0.77 | 1.11 | -0.0704 | -0.283 | -0.134 | 0.561 | -0.363 | 0.536 | -0.936 (inactive) | -0.0984 | -0.189 | 0.738 | 0.737 | -0.192 | -0.274 | -0.445 | -1.4
